Assay results from the supplement of paper PMC6522484.
± gives the standard deviation of the averaged measurements.

Legend:
DLD1 [1] = test: cell viability (CellTiter-Glo) relative to plate median (fraction of plate median); higher = more viable cells; settings: 5 µM; treatment time 24 h; reporter: 7TFP
Summary of the method: (§1)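 Library compounds were added at a final concentration of 5 µM for 24 h to colorectal cancer cells stably transduced with a lentiviral TCF/Wnt firefly luciferase reporter. Reported values are firefly luciferase or CellTiterGlo luminescence, normalised per well to the plate median. Each value averages two independent replicates.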

HCT116 = test: as above; settings: 5 µM; treatment time 24 h; reporter: TCF4/Wnt
Summary of the method: as §1

SW480 [2] = test: as above; settings: 5 µM; treatment time 24 h; reporter: 7TFP
Summary of the method: as §1

DLD1 [3] = test: TCF/Wnt firefly luciferase reporter signal relative to plate median (fraction of plate median); higher = higher Wnt reporter signal; settings: 5 µM; treatment time 24 h; reporter: 7TFP
Summary of the method: as §1

SW480 [4] = test: as above; settings: 5 µM; treatment time 24 h; reporter: 7TFP
Summary of the method: as §1

| SMILES | cell viability (DLD1 [1]) | cell viability (HCT116) | cell viability (SW480 [2]) | TCF/Wnt firefly luciferase reporter signal (DLD1 [3]) | TCF/Wnt firefly luciferase reporter signal (SW480 [4]) |
| --- | --- | --- | --- | --- | --- |
| CC[C@H]1CN2CCc3cc(OC)c(OC)cc3[C@@H]2C[C@@H]1C[C@H]1NCCc2cc(OC)c(OC)cc21 | 0.984 ± 0.094 | 0.815 ± 0.3 | 0.902 ± 0.059 | 0.615 ± 0.1 | 0.608 ± 0.064 |
| C[C@]12CC[C@H]3[C@@H](CCC4=CC(=O)CC[C@@]43C)[C@@H]1CC[C@@H]2O | 1.03 ± 0.021 | 1.15 ± 0.17 | 1.045 ± 0.0071 | 0.967 ± 0.061 | 1.04 ± 0.092 |
| C=CCc1ccc2c(c1)OCO2 | 0.985 ± 0.021 | 0.898 ± 0.13 | 1.06 ± 0.078 | 0.914 ± 0.16 | 0.952 ± 0.11 |
| C=C1C2CC[C@@]3(C)[C@H](c4ccoc4)OC(=O)C[C@]13O[C@H]1CC(=O)C(C)(C)[C@H](C(OC(C)=O)C(=O)OC)[C@@]21C (stereo not given in full) | 1.025 ± 0.0071 | 1.13 ± 0.057 | 1 ± 0.014 | 1.16 ± 0.057 | 0.826 ± 0.048 |
| C=C1[C@@H]2CCC3[C@@](CC[C@@H]4[C@H](C(=O)O)C[C@@H](O[C@@H]5O[C@H](CO)[C@@H](OS(=O)(=O)O)[C@H](OS(=O)(=O)O)[C@H]5OC(=O)CC(C)C)C[C@@]34C)(C2)[C@@H]1O (stereo not given in full) | 1 ± 0.093 | 1.04 ± 0.061 | 1.01 ± 0.054 | 1.03 ± 0.072 | 0.9585 ± 0.0064 |
| COc1ccc(C(=O)O[C@H]2CC[C@@]3(C)[C@@H]4CC[C@H]5[C@]6(O)C[C@H](O)[C@@]7(O)[C@@H](CN8C[C@@H](C)CC[C@H]8[C@@]7(C)O)[C@]6(O)C[C@@]53O[C@]24O)cc1OC | 0.98 ± 0.043 | 0.942 ± 0.083 | 1.02 ± 0.099 | 1.03 ± 0.14 | 1.05 ± 0.087 |
| CC(C)(O)[C@@H]1[C@H]2OC(=O)[C@@H]1[C@]1(O)C[C@H]3O[C@]34C(=O)O[C@H]2[C@]14C | 1.03 ± 0.046 | 0.949 ± 0.021 | 1.025 ± 0.0071 | 1.02 ± 0.17 | 1.04 ± 0.089 |
| NC(=O)CN1CCCC1=O | 1.02 ± 0.051 | 1.01 ± 0.092 | 0.955 ± 0.024 | 0.925 ± 0.023 | 1.15 ± 0.05 |
| CC(C)C[C@H](CN)CC(=O)O | 1.03 ± 0.073 | 1.05 ± 0.1 | 1.04 ± 0.014 | 1.09 ± 0.064 | 0.936 ± 0.011 |
| CC(CC(C(N)=O)(c1ccccc1)c1ccccc1)N(C)C (stereo not given) | 0.995 ± 0.022 | 1.08 ± 0.035 | 1.01 ± 0.026 | 1 ± 0.014 | 1.01 ± 0.028 |
| O=C([O-])Cc1ccccc1.[Na+] | 0.97 ± 0.0057 | 0.906 ± 0.1 | 0.971 ± 0.021 | 0.923 ± 0.04 | 0.896 ± 0.0042 |
| CC(C)=CCCC1(C)C=Cc2c(O)c3c(c(CC=C(C)C)c2O1)OC12C(CC4CC1C(C)(C)OC2(C/C=C(/C)C(=O)O)C4O)C3=O (stereo not given) | 0.979 ± 0.087 | 1.04 ± 0.014 | 1.08 ± 0.028 | 0.975 ± 0.027 | 0.807 ± 0.036 |
| C/C(=C\c1csc(C)n1)[C@@H]1C[C@@H]2O[C@@H]2CCC[C@H](C)[C@H](O)[C@@H](C)C(=O)C(C)(C)[C@@H](O)CC(=O)O1 [Epothilone A] | 1.09 ± 0.021 | 0.464 ± 0.073 | 1.14 ± 0.099 | 0.732 ± 0.076 | 0.8595 ± 0.0078 |
| CCNc1nc(Cl)nc(NCC)n1 | 0.955 ± 0.028 | 1.065 ± 0.0071 | 1.02 ± 0.03 | 0.9375 ± 0.005 | 0.886 ± 0.034 |
| C=C[C@H]1CN2CC[C@H]1C[C@H]2[C@H](O)c1ccnc2ccccc12 | 1.03 ± 0.059 | 1.07 ± 0.042 | 1.01 ± 0.023 | 0.862 ± 0.061 | 0.981 ± 0.028 |
| CC(=O)C1CCC2C3CCC4C[C@H](O)CCC4(C)C3C[C@H](O)C12C (stereo partly drawn) [DIHYDROXY (3alpha,12alpha)PREGNAN-20-ONE] | 1.01 ± 0.042 | 1.12 ± 0.13 | 1.1 ± 0.064 | 0.9925 ± 0.0064 | 0.9855 ± 0.0021 |
| CNc1ccc(C(=O)CC(O)CCC(C)C2OC(=O)CC(O)CC(=O)CC(O)CC(O)CC(O)CC(O)CC3(O)CC(O)C(C(=O)OC)C(CC(O[C@@H]4O[C@H](C)[C@@H](O)[C@H](N)[C@@H]4O)/C=C/C=C/C=C/C=C/C=C/C=C/C=C/C2C)O3)cc1.COC(=O)C1C(O)CC2(O)CC(O)CC(O)CC(O)CC(O)CC(=O)CC(O)CC(=O)OC(C(C)CCC(O)CC(=O)c3ccc(N)cc3)C(C)/C=C/C=C/C=C/C=C/C=C/C=C/C=C/C(O[C@@H]3O[C@H](C)[C@@H](O)[C@H](N)[C@@H]3O)CC1O2 (stereo not given in full) | 0.932 ± 0.096 | 0.959 ± 0.011 | 0.962 ± 0.0085 | 0.85 ± 0.088 | 0.908 ± 0.023 |
| NCCc1cc(O)c(O)cc1O | 1.04 ± 0.065 | 1.03 ± 0.028 | 0.983 ± 0.025 | 1.13 ± 0.16 | 1.24 ± 0.021 |
| C=CCSSCC=C | 1.055 ± 0.0071 | 1.045 ± 0.0071 | 1.05 ± 0.078 | 1.1 ± 0.085 | 0.95 ± 0.13 |
| CC(=O)O[C@@H]1C[C@H]2C(C)(C)C(=O)C=C[C@]2(C)[C@H]2CC[C@]3(C)C(=CC(=O)O[C@H]3c3ccoc3)[C@@]21C | 0.99 ± 0.086 | 0.997 ± 0.075 | 0.963 ± 0.016 | 1.03 ± 0.1 | 0.975 ± 0.05 |

| SMILES | cell viability (DLD1 [1]) | cell viability (HCT116) | cell viability (SW480 [2]) | TCF/Wnt firefly luciferase reporter signal (DLD1 [3]) | TCF/Wnt firefly luciferase reporter signal (SW480 [4]) |
| --- | --- | --- | --- | --- | --- |
| CCC(C)C(=O)OC1CC2(C)C(c3ccoc3)OC(=O)CC23OC2(C)OC34C(OC(=O)C(C)C)C3(O)C(OC(=O)C5(C)OC5C)C5(C)CC3(O)C(C)(C5CC(=O)OC)C14O2 (stereo not given) | 1.09 ± 0.071 | 1.12 ± 0.11 | 1.08 ± 0.014 | 1.045 ± 0.0071 | 1.13 ± 0.014 |
| C=CCc1cc(OC)c2c(c1OC)OCO2 | 0.962 ± 0.15 | 0.864 ± 0.057 | 0.994 ± 0.023 | 0.876 ± 0.099 | 0.976 ± 0.033 |
| C[C@@H]1CC[C@@]2(OC1)O[C@H]1[C@@H](O)[C@H]3[C@@H]4CC[C@H]5C[C@@H](O[C@@H]6O[C@H](CO)[C@H](O[C@@H]7O[C@H](CO)[C@@H](O)[C@H](O[C@@H]8OC[C@@H](O)[C@H](O)[C@H]8O)[C@H]7O[C@@H]7O[C@H](CO)[C@H](O)[C@H](O[C@@H]8O[C@H](CO)[C@@H](O)[C@H](O)[C@H]8O)[C@H]7O)[C@H](O)[C@H]6O)[C@H](O)C[C@]5(C)[C@H]4CC[C@]3(C)[C@H]1[C@@H]2C | 1.02 ± 0.11 | 1.065 ± 0.0071 | 1.035 ± 0.0071 | 0.986 ± 0.09 | 1.095 ± 0.0071 |
| O[C@@H]1C[C@H]2CCC[C@@H](C1)N2Cc1ccccc1 | 0.9315 ± 0.0035 | 0.996 ± 0.048 | 0.949 ± 0.037 | 1.1 ± 0.042 | 0.893 ± 0.013 |
| CC(C)=CC1C(C(=O)OCc2cccc(Oc3ccccc3)c2)C1(C)C (stereo not given) | 0.971 ± 0.02 | 1.02 ± 0.037 | 0.985 ± 0.035 | 0.988 ± 0.1 | 0.979 ± 0.0042 |
| COC(=O)[C@]1(C)CC[C@]2(C)CC[C@]3(C)C4=CCc5c(cc(O)c(O)c5C)[C@]4(C)CC[C@@]3(C)[C@@H]2C1 | 0.9465 ± 0.0078 | 1.045 ± 0.0071 | 1.005 ± 0.0071 | 1.03 ± 0.054 | 1.11 ± 0.014 |
| COc1cc2c(cc1OC)[C@H](C)NCC2 | 0.962 ± 0.044 | 0.96 ± 0.13 | 0.9455 ± 0.00071 | 1.06 ± 0.085 | 1.07 ± 0.014 |
| CCOC(=O)C1C(C=C(C)C)C1(C)C (stereo not given) | 0.913 ± 0.11 | 0.961 ± 0.038 | 0.932 ± 0.05 | 0.906 ± 0.064 | 1.02 ± 0.035 |
| c1ccc2c(c1)[nH]c1cnccc12 | 0.956 ± 0.041 | 1.01 ± 0.021 | 0.9715 ± 0.005 | 0.892 ± 0.19 | 0.879 ± 0.065 |
| COc1ccc([C@H]2Oc3c(I)c(OC)cc(OC)c3C[C@@H]2O)cc1OC | 0.912 ± 0.011 | 0.89 ± 0.0071 | 1 ± 0.042 | 0.959 ± 0.2 | 1.07 ± 0.23 |
| CNNC | 0.936 ± 0.021 | 0.866 ± 0.11 | 0.945 ± 0.017 | 1.03 ± 0.14 | 0.894 ± 0.14 |
| N[C@H](CO)Cc1ccccc1 | 0.998 ± 0.059 | 0.982 ± 0.12 | 0.981 ± 0.0042 | 0.901 ± 0.09 | 0.761 ± 0.19 |
| CC[C@H]1CN2CC[C@H]1C[C@@H]2[C@@H](O)c1ccnc2ccc(OC)cc12 | 0.997 ± 0.0042 | 1.07 ± 0.05 | 1.06 ± 0.064 | 1.08 ± 0.24 | 1.06 ± 0.071 |
| c1ccc2c(c1)sc1ccccc12 | 1 ± 0.026 | 0.97 ± 0.11 | 1.01 ± 0.049 | 0.867 ± 0.033 | 0.935 ± 0.036 |
| CC(=O)O[C@@H]1[C@H]2CC[C@H]3[C@@](C)(O)[C@@H]4C[C@H](O)C(C)(C)[C@@]4(O)[C@H](O)C[C@@]13C[C@@]2(C)O | 1.04 ± 0.014 | 1.105 ± 0.0071 | 1.09 ± 0.064 | 1.04 ± 0.014 | 0.984 ± 0.19 |
| COc1ccc(OC)c(C(O)C(C)N)c1 (stereo not given) | 0.976 ± 0.1 | 0.974 ± 0.037 | 0.926 ± 0.029 | 0.976 ± 0.031 | 1.13 ± 0.11 |
| C=C[C@H]1CN2CC[C@H]1C[C@@H]2[C@@H](O)c1ccnc2ccccc12 | 1.02 ± 0.055 | 0.963 ± 0.021 | 0.984 ± 0.023 | 1.03 ± 0.028 | 0.926 ± 0.014 |
| C=C[C@H]1CN2CC[C@H]1C[C@H]2[C@H](OC(=O)OCC)c1ccnc2ccc(OC)cc12 | 1.01 ± 0.06 | 0.911 ± 0.063 | 0.995 ± 0.035 | 0.956 ± 0.013 | 0.98 ± 0.1 |
| C=C(C)[C@H]1Cc2c(ccc3c(=O)c4c(oc23)COc2cc(OC)c(OC)cc2-4)O1 | 1.07 ± 0.12 | 1 ± 0.041 | 1.12 ± 0.2 | 1.04 ± 0.099 | 0.919 ± 0.13 |
